From the supplement of paper PMC6897291 come the findings set out here.

Molecules are shown by their SMILES.

The test system of the test is RIVA. The test is described as follows: growth inhibition by drug alone (1 - RLU/untreated control) (fraction); higher = stronger inhibition. To be noted: 177Lu-lilotomab satetraxetan 0 ug/ml. As for the experimental part:
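RIVA (RI-1) ABC-DLBCL cells were pretreated or not for 18 h with 0.5 ug/ml 177Lu-lilotomab satetraxetan (600 MBq/mg), washed and seeded (3000 cells/well) on 384-well plates pre-printed with the Selleck Cambridge Cancer Compound library. Viability was read by RealTime-Glo luminescence on days 3-6 after seeding. Effect = 1 - RLU/mean RLU of the 48 untreated no-drug control wells per plate; Bliss score = (M-E)/(1-Fa).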

`O=C(Oc1ccc([N+](=O)[O-])cc1)N1CCC(C(O)(c2ccc3c(c2)OCO3)c2ccc3c(c2)OCO3)CC1`: the “growth inhibition by drug alone” value reads like this: (10 nM, time (day): 3) 0.0104; (10 nM, time (day): 4) -0.0507; (10 nM, time (day): 5) -0.0874; (10 nM, time (day): 6) -0.233; (100 nM, time (day): 3) -0.163; (100 nM, time (day): 4) -0.136. Moreover, the “growth inhibition by drug alone” value is, setting by setting: (100 nM, time (day): 5) -0.159; (100 nM, time (day): 6) -0.226.

On to `O=P1(N(CCCl)CCCl)NCCCO1` (stereo not given) [Cyclophosphamide monohydrate], for which the “growth inhibition by drug alone” value is -0.165 (10 nM, time (day): 3); -0.182 (10 nM, time (day): 4); -0.227 (10 nM, time (day): 5); -0.326 (10 nM, time (day): 6); 0.0466 (100 nM, time (day): 3); -0.0413 (100 nM, time (day): 4). The “growth inhibition by drug alone” value runs as follows: (100 nM, time (day): 5) -0.0801; (100 nM, time (day): 6) -0.114.

For the molecule `CC(O)(CS(=O)(=O)c1ccc(F)cc1)C(=O)Nc1ccc(C#N)c(C(F)(F)F)c1` (stereo not given) [Bicalutamide (Casodex)], the “growth inhibition by drug alone” value is, setting by setting: (10 nM, time (day): 3) 0.121; (10 nM, time (day): 4) 0.0197; (10 nM, time (day): 5) -0.0376; (10 nM, time (day): 6) -0.206; (100 nM, time (day): 3) 0.0203; (100 nM, time (day): 4) -0.00253. Also, the “growth inhibition by drug alone” value (100 nM, time (day): 5) is -0.0289 and the “growth inhibition by drug alone” value (100 nM, time (day): 6) was -0.0827.

Turning to `CCC1(c2ccc(N)cc2)CCC(=O)NC1=O` (stereo not given) [Aminoglutethimide (Cytadren)], the “growth inhibition by drug alone” value (10 nM, time (day): 3) is -0.0651; the “growth inhibition by drug alone” value (10 nM, time (day): 4) was -0.101; the “growth inhibition by drug alone” value (10 nM, time (day): 5) was -0.237; the “growth inhibition by drug alone” value (10 nM, time (day): 6) is -0.445; the “growth inhibition by drug alone” value (100 nM, time (day): 3) is -0.578; the “growth inhibition by drug alone” value (100 nM, time (day): 4) was -0.484. Also, the “growth inhibition by drug alone” value is -0.518 (100 nM, time (day): 5) and -0.688 (100 nM, time (day): 6).

On to `CC1=C2C[C@H]3[C@@H](CC=C4C[C@@H](O)CC[C@@]43C)[C@@H]2CC[C@]12O[C@@H]1C[C@H](C)CN[C@H]1[C@H]2C` [Cyclopamine], for which the “growth inhibition by drug alone” value is -0.0274 (10 nM, time (day): 3); 0.0131 (10 nM, time (day): 4); -0.0438 (10 nM, time (day): 5); -0.264 (10 nM, time (day): 6); 0.0149 (100 nM, time (day): 3); 0.0126 (100 nM, time (day): 4). Moreover, the “growth inhibition by drug alone” value reads like this: (100 nM, time (day): 5) -0.0321; (100 nM, time (day): 6) -0.131.
